Inconclusive results are not listed. For some assays here: Results with a measured potency or affinity are listed apart. Calls of active or inactive are those of the source. Unless noted, how the calls were made is not given here.
Experiments:
[1] = Ebola virus entry assay, green channel fluorescence
[2] = Ebola virus entry assay, reporter ratio channel; AC50: Channel type: primary unless noted; outcome: Channel type: primary unless noted
[3] = Ebola virus entry assay, blue channel (ratio component)
[4] = qHTS assay for measurement of the activity of small molecule inhibitors on Zika virus induced Caspase-3 activity in human astrocytoma cells (AID 1224859; active means well fitted curve in the direction sought with a large enough effect; an effect the other way counts as inactive or inconclusive;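 further: plate controls were ZIKV-infected untreated cells for no effect and uninfected cells for full effect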); settings: SNB-19 ZIKV-induced caspase-3/7, luminescence, 6 h; series mostly up to 45.7 µM
Procedure, shortened: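 A cell-based luminescent caspase-3/7 assay used SNB-19 cells infected with ZIKV (2 FFU/cell) for 6 h following 1 h compound pretreatment.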

[5] = qHTS assay to identify small molecule inhibitors of chordoma cells - UCH-1 (AID 1259355; active means well fitted curve in the direction sought with a large enough effect; an effect the other way counts as inactive or inconclusive; further: on the % scale 0 is the no-effect control and ±100 the full control effect; nearly all actives have a fitted effect of over 55% in size); settings: UCH-1 chordoma viability, CellTiter-Glo, 48 h, combination; series mostly up to 46.1 µM
Procedure, shortened: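 Luminescent ATP read-out (CellTiter-Glo, 30min at room temperature) measured viability of UCH-1 cells exposed for 48hr to test drugs at 15 concentrations, co-dosed with a five-agent combination of auranofin, camptothecin, doxorubicin, rubitecan and topotecan.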

[6] = qHTS assay to identify small molecule inhibitors of chordoma cells - UCH-2 (AID 1259356; active means well fitted curve in the direction sought with a large enough effect; an effect the other way counts as inactive or inconclusive; further: on the % scale 0 is the no-effect control and ±100 the full control effect); settings: UCH-2 chordoma viability, CellTiter-Glo ATP luminescence, 48 h; series mostly up to 46.1 µM
[7] = qHTS assay for measurement of the activity of small molecule inhibitors on Zika virus induced Caspase-3 activity in human iPSC derived neural progenitor cells (hNPCs) (AID 1224857; active means well fitted curve in the direction sought with a large enough effect; an effect the other way counts as inactive or inconclusive; further: % of control where 0% means no effect; nearly all actives have a fitted effect of over 65% in size); settings: hNPCs ZIKV-induced caspase-3/7, Caspase-Glo luminescence, 6 h; series mostly up to 45.7 µM
Procedure, shortened: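 In medium with heparin 2 ug/ml and cyclopamine 2 uM, hNPCs (350 cells/well) received compound for one hour and then Zika virus at 2 FFU/cell; caspase activity was measured by Caspase-Glo 3/7 luminescence 6 h post-infection.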

[8] = Immunotoxin (HA22) sensitization/mitigation study. Vehicle arm (PBS) (AID 1159510); settings: cancer cells viability with PBS vehicle (HA22 study); series mostly up to 46.1 µM; further: potency means the concentration at half of the fitted maximal effect
[9] = Immunotoxin (SS1P) sensitization/mitigation study. Vehicle arm (DMEM) (AID 1159513); settings: cell viability with vehicle (DMEM); series mostly up to 46.1 µM; further: potency means the concentration at half of the fitted maximal effect

O=[N+]([O-])O[C@H]1CO[C@H]2[C@@H]1OC[C@H]2O[N+](=O)[O-]
inactive: outcome [1] | outcome [2] | outcome [3] | outcome [4] | outcome [5] | outcome [6]

O=C1c2ccccc2C(=O)C1C(=O)C(c1ccccc1)c1ccccc1
inactive: outcome [1] | outcome [2] | outcome [3] | outcome [7] | outcome [4] | outcome [5] | outcome [6]

C[C@]12Cc3cn[nH]c3C[C@@H]1CC[C@@H]1[C@@H]2CC[C@@]2(C)[C@H]1CC[C@]2(C)O
inactive: outcome [1] | outcome [2] | outcome [3] | outcome [7] | outcome [4]

C[C@]12CC[C@@H]3c4ccc(OC(=O)N(CCCl)CCCl)cc4CC[C@H]3[C@@H]1CC[C@@H]2O
inactive: outcome [1] | outcome [2] | outcome [3] | outcome [4] | outcome [5] | outcome [6]

NC1=NC(=O)C(c2ccccc2)O1 (stereo not given)
inactive: outcome [1] | outcome [2] | outcome [3] | outcome [4] | outcome [5] | outcome [6]

CC(C)(N)Cc1ccccc1Cl
inactive: outcome [1] | outcome [2] | outcome [3] | outcome [4]

Clc1ccccc1N1CCNCC1
inactive: outcome [1] | outcome [2] | outcome [3] | outcome [7] | outcome [4]

C[C@@H]1CC2=CC(=O)CC[C@@H]2[C@H]2CC[C@@]3(C)[C@@H](CC[C@]3(C)O)[C@@H]21
inactive: outcome [1] | outcome [2] | outcome [3] | outcome [4]

CC(C)c1c(CN(C)C(C)Cc2ccccc2)n(C)n(-c2ccccc2)c1=O (stereo not given)
inactive: outcome [1] | outcome [2] | outcome [3] | outcome [4] | outcome [5] | outcome [6]

O=C(N/N=C/c1ccc([N+](=O)[O-])o1)c1cc([N+](=O)[O-])cc([N+](=O)[O-])c1O
inactive: outcome [1] | outcome [2] | outcome [3] | outcome [4] | outcome [5] | outcome [6]

NC(=O)CS(=O)C(c1ccccc1)c1ccccc1 (stereo not given)
inactive: outcome [1] | outcome [2] | outcome [3] | outcome [7] | outcome [4] | outcome [5] | outcome [6]

CNC(=O)c1ccccc1Sc1ccc2c(/C=C/c3ccccn3)n[nH]c2c1
inactive: outcome [1]
active: Potency [8] 6.62 µM | Potency [9] 1.05 µM

CC(C)(C)NCC(O)c1ccccc1Cl (stereo not given)
inactive: outcome [1] | outcome [2] | outcome [3] | outcome [4] | activity, negative = inhibition [5] 11.9% [at 9.21 µM] | outcome [6]

COc1ccc2c3c1O[C@H]1[C@H](O)CC[C@H]4[C@@H](C2)N(C)CC[C@@]341
inactive: outcome [1] | outcome [2] | outcome [3] | outcome [7] | outcome [4]

c1ccc(CN2CCNCC2)cc1
inactive: outcome [1] | outcome [2] | outcome [3] | outcome [4]
